In test [1] the target is rat Neurokinin-1 Receptor (NK1), Tacr1 (gene 24807) (UniProt P14600). The test is described as follows: NVS_GPCR_rNK1: NovaScreen (NVS) G Protein-Coupled Receptor Assay for rat Neurokinin-1 Receptor (NK1) (AID 2283309). Put shortly:
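Rat submaxillary gland membranes; radioligand displacement read by filter-based scintillation counting after 1 h. Primary screen in duplicate at 25 uM; actives retested in concentration series; loss of binding fitted versus DMSO.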

For test [2], the target named is rat Opioid Receptor, Non-selective Sodium (Na+) Binding, Oprm1 (gene 25601) (UniProt P33535). The test is described as follows: NVS_GPCR_rOpiate_NonSelectiveNa: NovaScreen (NVS) G Protein-Coupled Receptor Assay for rat Opioid Receptor, Non-selective Sodium (Na+) Binding (AID 2283311). The protocol:
NVS_GPCR_rOpiate_NonSelectiveNa is a biochemical, single-readout assay that uses extracted gene-proteins from Rat forebrain membranes in a tissue-based cell-free assay. Measurements were taken 1.5 hours after chemical dosing in a 48-well plate.NVS_GPCR_rOpiate_NonSelectiveNa is one of one assay component(s) measured or calculated from the NVS_GPCR_rOpiate_NonSelectiveNa assay. It is designed to make measurements of radioligand binding, a form of binding reporter, as detected with scintillation counting signals by Filter-based radiodetection technology.Data from the assay component NVS_GPCR_rOpiate_NonSelectiveNa was analyzed into 1 assay endpoint. This assay endpoint, NVS_GPCR_rOpiate_NonSelectiveNa, was analyzed in the positive analysis fitting direction relative to DMSO as the negative control and baseline of activity. Using a type of binding reporter, loss-of-signal activity can be used to understand changes in the binding as they relate to the gene Oprm1. Furthermore, this assay endpoint can be referred to as a primary readout, because the performed assay has only produced 1 assay endpoint. To generalize the intended target to other relatable targets, this assay endpoint is annotated to the gpcr intended target family, where the subfamily is rhodopsin-like receptor.
Binding assays used specific radioligands (tritiated, iodinated) with non-radioactive competitive displacement ligands in agonist or antagonist protocols (as indicated) and various reference compounds and inhibitors to titrate specific binding to receptors and transporters. Most enzyme assays (CYPs, kinases, phosphatases, proteases, HDACs) used recombinant protein and specific substrates (fluorescence mostly, some colorimetric and radioactive) and inhibitors, followed by a biochemical separation of substrate and product. All assays for the biochemical HTS were initially run in duplicate at a single concentration (10 uM for CYP450 assays and 25 uM for all others). Assay-chemical combinations meeting a pre-defined threshold (e.g., 30% inhibition and other criteria defined below) were then run in singleton concentration-response format with maximum concentration of 20 uM for CYPs and 50 uM for all others. Each assay was run with positive and negative controls, and concurrent controls on every plate. The follow-up (secondary) screen tested active chemical-pairs in concentration series, as well as a few additional assays not tested in the primary screen, some selected negative inactives, and several cases re-run in the concentration series for confirmatory purposes.

Test [3] addresses rat Neurokinin-3 Receptor (NK3), Tacr3 (gene 24808) (UniProt P16177). The test is described as follows: NVS_GPCR_rNK3: NovaScreen (NVS) G Protein-Coupled Receptor Assay for rat Neurokinin-3 Receptor (NK3) (AID 2283310). Put shortly: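 Rat cortical membranes; radioligand binding with filtration and scintillation counting, 2 h after dosing. Primary screen in duplicate at 25 uM, then concentration-response up to 50 uM; loss of binding signal relative to DMSO.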

The target in test [4] is rat Adrenergic Receptor, Beta (Adrb), Non-selective Binding, Adrb1 (gene 24925) (UniProt P18090). The experiment in a line: NVS_GPCR_rAdrb_NonSelective: NovaScreen (NVS) G Protein-Coupled Receptor Assay for rat Adrenergic Receptor, Beta (Adrb), Non-selective Binding (AID 2283298). In short, it runs like this: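 Non-selective beta-adrenergic radioligand binding in rat cortical membranes, 1 h incubation, filter-based scintillation read-out. Primary screen 25 uM in duplicate; hits retested in concentration-response up to 50 uM, DMSO baseline.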
Sequence of rat Adrenergic Receptor, Beta (Adrb), Non-selective Binding, Adrb1 (gene 24925) (P18090 whole entry, looked up): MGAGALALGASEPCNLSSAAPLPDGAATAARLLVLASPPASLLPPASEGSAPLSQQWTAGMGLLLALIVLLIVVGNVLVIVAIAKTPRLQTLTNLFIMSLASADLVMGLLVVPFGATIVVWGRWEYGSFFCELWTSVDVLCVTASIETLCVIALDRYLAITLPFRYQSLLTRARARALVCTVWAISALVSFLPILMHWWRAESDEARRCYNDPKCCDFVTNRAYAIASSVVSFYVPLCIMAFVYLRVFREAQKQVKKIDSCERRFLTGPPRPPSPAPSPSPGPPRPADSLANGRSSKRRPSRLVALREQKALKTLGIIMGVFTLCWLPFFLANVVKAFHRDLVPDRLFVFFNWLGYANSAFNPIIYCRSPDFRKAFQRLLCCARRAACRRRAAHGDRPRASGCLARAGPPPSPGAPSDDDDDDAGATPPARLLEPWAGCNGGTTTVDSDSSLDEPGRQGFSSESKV

For test [5], the target named is Metabotropic glutamate receptor 1 (Rattus norvegicus) (UniProt P23385). The test is described as follows: NVS_GPCR_rmMGluR1: NovaScreen (NVS) G Protein-Coupled Receptor Assay for rat Glutamate Metabotropic Receptor 1 (MGluR1) (AID 2283305). As for the experimental part: NVS_GPCR_rmMGluR1 is a biochemical, single-readout assay that uses extracted gene-proteins from Rat cerebellum in a tissue-based cell-free assay. Measurements were taken 1 hour after chemical dosing in a 96-well plate.NVS_GPCR_rmMGluR1 is one of one assay component(s) measured or calculated from the NVS_GPCR_rmMGluR1 assay. It is designed to make measurements of radioligand binding, a form of binding reporter, as detected with scintillation counting signals by Filter-based radiodetection technology.Data from the assay component NVS_GPCR_rmMGluR1 was analyzed into 1 assay endpoint. This assay endpoint, NVS_GPCR_rmMGluR1, was analyzed in the positive analysis fitting direction relative to DMSO as the negative control and baseline of activity. Using a type of binding reporter, loss-of-signal activity can be used to understand changes in the binding as they relate to the gene Grm1. Furthermore, this assay endpoint can be referred to as a primary readout, because the performed assay has only produced 1 assay endpoint. To generalize the intended target to other relatable targets, this assay endpoint is annotated to the gpcr intended target family, where the subfamily is metabotropic glutamate receptor. […]
Sequence of Metabotropic glutamate receptor 1 (Rattus norvegicus) (P23385 whole entry, looked up): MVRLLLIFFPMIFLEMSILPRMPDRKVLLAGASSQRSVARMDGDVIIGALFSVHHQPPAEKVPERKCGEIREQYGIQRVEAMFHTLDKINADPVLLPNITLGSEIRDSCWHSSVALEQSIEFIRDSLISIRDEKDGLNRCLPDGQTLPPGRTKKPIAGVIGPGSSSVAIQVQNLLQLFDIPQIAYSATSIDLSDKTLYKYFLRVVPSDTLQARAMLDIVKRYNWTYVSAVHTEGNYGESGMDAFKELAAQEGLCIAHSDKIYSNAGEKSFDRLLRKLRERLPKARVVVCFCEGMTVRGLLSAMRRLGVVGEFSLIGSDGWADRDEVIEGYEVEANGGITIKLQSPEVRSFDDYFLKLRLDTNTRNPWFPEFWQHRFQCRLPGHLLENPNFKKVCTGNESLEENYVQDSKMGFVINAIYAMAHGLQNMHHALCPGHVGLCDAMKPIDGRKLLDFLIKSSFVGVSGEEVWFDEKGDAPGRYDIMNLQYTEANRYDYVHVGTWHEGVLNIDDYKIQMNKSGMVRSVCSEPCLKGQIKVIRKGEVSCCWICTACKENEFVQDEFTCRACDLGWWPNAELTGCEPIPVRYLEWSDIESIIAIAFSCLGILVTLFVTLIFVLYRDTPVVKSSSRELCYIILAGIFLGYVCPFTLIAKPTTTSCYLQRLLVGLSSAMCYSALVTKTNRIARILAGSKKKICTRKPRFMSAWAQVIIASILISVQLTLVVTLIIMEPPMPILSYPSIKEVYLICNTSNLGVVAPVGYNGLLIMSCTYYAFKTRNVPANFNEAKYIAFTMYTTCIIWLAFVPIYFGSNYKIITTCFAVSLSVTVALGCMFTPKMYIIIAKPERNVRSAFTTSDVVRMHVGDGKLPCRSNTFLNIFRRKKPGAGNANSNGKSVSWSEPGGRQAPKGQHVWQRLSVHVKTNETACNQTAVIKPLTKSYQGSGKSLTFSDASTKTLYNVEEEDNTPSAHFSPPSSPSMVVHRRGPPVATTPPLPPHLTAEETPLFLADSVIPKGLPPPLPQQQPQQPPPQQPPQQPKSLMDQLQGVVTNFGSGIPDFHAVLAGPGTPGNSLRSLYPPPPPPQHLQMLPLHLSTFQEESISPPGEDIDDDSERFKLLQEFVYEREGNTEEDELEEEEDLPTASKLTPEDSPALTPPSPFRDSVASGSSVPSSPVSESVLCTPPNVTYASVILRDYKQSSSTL

The target of test [6] is Adra2b (gene 24174) (UniProt P19328). The test is described as follows: NVS_GPCR_rmAdra2B: NovaScreen (NVS) G Protein-Coupled Receptor Assay for hybird cells Adrenergic, Alpha 2B Receptor (Adra2B) (AID 2283306). Put shortly: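 Radioligand filter-binding assay on membrane proteins from neuroglioma/blastoma hybrid cells (rodent), 1 h after dosing; scintillation counting, loss of signal vs DMSO. Primary screen in duplicate at 25 uM, actives then run in concentration series.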
Sequence of Adra2b (gene 24174) (P19328 whole entry, looked up): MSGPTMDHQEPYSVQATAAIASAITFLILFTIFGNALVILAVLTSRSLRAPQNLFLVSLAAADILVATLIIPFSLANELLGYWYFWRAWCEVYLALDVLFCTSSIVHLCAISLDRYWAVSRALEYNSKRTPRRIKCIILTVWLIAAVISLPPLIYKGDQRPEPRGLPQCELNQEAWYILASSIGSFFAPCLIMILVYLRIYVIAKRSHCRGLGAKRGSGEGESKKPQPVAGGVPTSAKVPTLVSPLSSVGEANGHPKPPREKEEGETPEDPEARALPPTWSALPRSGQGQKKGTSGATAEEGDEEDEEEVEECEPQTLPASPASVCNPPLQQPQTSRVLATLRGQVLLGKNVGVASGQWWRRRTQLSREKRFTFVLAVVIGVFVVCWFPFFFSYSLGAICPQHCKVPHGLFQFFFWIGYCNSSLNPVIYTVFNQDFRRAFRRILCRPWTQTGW

The target of test [7] is rat Gamma-Aminobutyric Acid Type B Receptor (GABBR), Gabbr1 (gene 81657) (UniProt Q9Z0U4). The experiment in a line: NVS_GPCR_rGABBR: NovaScreen (NVS) G Protein-Coupled Receptor Assay for rat Gamma-Aminobutyric Acid Type B Receptor (GABBR) (AID 2283301). In short, it runs like this: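 Radioligand displacement on rat cortical membranes, 1 h, filter-based scintillation counting. Primary screen at 25 uM in duplicate; compounds passing threshold re-tested in concentration-response up to 50 uM; loss of binding fitted against DMSO.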

Test [8] deals with rat Histamine Receptor (H3), Hrh3 (gene 85268) (UniProt Q9QYN8). The experiment in a line: NVS_GPCR_rH3: NovaScreen (NVS) G Protein-Coupled Receptor Assay for rat Histamine Receptor (H3) (AID 2283303). In short, it runs like this:
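Rat forebrain membranes incubated 1 h with compound; radioligand displacement measured by filter-based scintillation counting. Single-concentration duplicates at 25 µM, then concentration-response up to 50 µM, relative to DMSO.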

Test [9] addresses human Neonicotinoid receptor (NNR), CHRNA2 (gene 1135) (UniProt Q15822). The experiment in a line: NVS_LGIC_hNNR_NBungSens: NovaScreen (NVS) Ligand-Gated Ion Channel Assay for human Neonicotinoid receptor (NNR) (AID 2283313). As for the experimental part:
NVS_LGIC_hNNR_NBungSens is a biochemical, single-readout assay that uses extracted gene-proteins from Human neuroblastoma membrane cells in a tissue-based cell-free assay. Measurements were taken 2 hours after chemical dosing in a 48-well plate.NVS_LGIC_hNNR_NBungSens is one of one assay component(s) measured or calculated from the NVS_LGIC_hNNR_NBungSens assay. It is designed to make measurements of radioligand binding, a form of binding reporter, as detected with scintillation counting signals by Filter-based radiodetection technology.Data from the assay component NVS_LGIC_hNNR_NBungSens was analyzed into 1 assay endpoint. This assay endpoint, NVS_LGIC_hNNR_NBungSens, was analyzed in the positive analysis fitting direction relative to DMSO as the negative control and baseline of activity. Using a type of binding reporter, loss-of-signal activity can be used to understand changes in the binding as they relate to the gene CHRNA2. Furthermore, this assay endpoint can be referred to as a primary readout, because the performed assay has only produced 1 assay endpoint. To generalize the intended target to other relatable targets, this assay endpoint is annotated to the ion channel intended target family, where the subfamily is ligand-gated ion channel. […]

Test [10] deals with rat Corticotropin Releasing Factor Receptor (CRF), Crhr1 (gene 58959) (UniProt P35353). The test is described as follows: NVS_GPCR_rCRF: NovaScreen (NVS) G Protein-Coupled Receptor Assay for rat Corticotropin Releasing Factor Receptor (CRF) (AID 2283300). The protocol:
NVS_GPCR_rCRF is a biochemical, single-readout assay that uses extracted gene-proteins from Rat cortical membranes in a tissue-based cell-free assay. Measurements were taken 2 hours after chemical dosing in a 96-well plate.NVS_GPCR_rCRF is one of one assay component(s) measured or calculated from the NVS_GPCR_rCRF assay. It is designed to make measurements of radioligand binding, a form of binding reporter, as detected with scintillation counting signals by […] radiodetection technology.Data from the assay component NVS_GPCR_rCRF was analyzed into 1 assay endpoint. This assay endpoint, NVS_GPCR_rCRF, was analyzed in the positive analysis fitting direction relative to DMSO as the negative control and baseline of activity. […] Furthermore, this assay endpoint can be referred to as a primary readout, because the performed assay has only produced 1 assay endpoint. […]
Binding assays used specific radioligands (tritiated, iodinated) with non-radioactive competitive displacement ligands in agonist or antagonist protocols (as indicated) and various reference compounds and inhibitors to titrate specific binding to receptors and transporters. Most enzyme assays (CYPs, kinases, phosphatases, proteases, HDACs) used recombinant protein and specific substrates (fluorescence mostly, some colorimetric and radioactive) and inhibitors, followed by a biochemical separation of substrate and product. […]

These results are taken from PubChem BioAssay (EPA / NIEHS).

The term AC50 denotes the midpoint of the concentration-response curve, whichever way the signal moves.

Inconclusive results are not listed. The source made the active and inactive calls. How the source made its calls: active means hit-call score of the fitted dose curve at least 0.9, where 1 is the maximum; inconclusive means response in the unintended direction; inactive means score below 0.9.

Sequence of rat Neurokinin-3 Receptor (NK3), Tacr3 (gene 24808) (P16177 whole entry, looked up): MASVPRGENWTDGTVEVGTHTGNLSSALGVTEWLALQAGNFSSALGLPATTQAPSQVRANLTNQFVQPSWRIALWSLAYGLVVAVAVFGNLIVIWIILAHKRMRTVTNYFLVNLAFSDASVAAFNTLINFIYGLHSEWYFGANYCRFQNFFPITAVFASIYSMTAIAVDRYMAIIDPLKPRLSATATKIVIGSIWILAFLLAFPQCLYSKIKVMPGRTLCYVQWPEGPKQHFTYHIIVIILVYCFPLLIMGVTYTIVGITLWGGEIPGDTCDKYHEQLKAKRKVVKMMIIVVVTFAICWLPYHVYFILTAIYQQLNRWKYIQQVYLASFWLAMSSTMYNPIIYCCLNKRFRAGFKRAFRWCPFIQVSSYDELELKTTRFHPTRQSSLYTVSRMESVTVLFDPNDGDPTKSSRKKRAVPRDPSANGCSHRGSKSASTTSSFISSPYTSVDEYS
Sequence of rat Neurokinin-1 Receptor (NK1), Tacr1 (gene 24807) (P14600 whole entry, looked up): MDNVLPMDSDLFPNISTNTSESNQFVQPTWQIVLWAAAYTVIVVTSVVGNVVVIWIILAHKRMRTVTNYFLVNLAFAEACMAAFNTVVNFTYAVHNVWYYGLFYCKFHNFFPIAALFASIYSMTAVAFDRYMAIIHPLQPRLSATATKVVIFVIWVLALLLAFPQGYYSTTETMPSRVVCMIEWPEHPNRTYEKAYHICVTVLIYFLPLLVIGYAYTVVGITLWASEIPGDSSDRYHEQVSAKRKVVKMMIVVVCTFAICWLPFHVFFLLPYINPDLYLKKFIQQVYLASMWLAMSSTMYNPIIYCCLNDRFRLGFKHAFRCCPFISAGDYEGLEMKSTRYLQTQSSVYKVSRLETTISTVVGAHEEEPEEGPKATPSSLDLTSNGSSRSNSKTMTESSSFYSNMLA
Sequence of rat Opioid Receptor, Non-selective Sodium (Na+) Binding, Oprm1 (gene 25601) (P33535 whole entry, looked up): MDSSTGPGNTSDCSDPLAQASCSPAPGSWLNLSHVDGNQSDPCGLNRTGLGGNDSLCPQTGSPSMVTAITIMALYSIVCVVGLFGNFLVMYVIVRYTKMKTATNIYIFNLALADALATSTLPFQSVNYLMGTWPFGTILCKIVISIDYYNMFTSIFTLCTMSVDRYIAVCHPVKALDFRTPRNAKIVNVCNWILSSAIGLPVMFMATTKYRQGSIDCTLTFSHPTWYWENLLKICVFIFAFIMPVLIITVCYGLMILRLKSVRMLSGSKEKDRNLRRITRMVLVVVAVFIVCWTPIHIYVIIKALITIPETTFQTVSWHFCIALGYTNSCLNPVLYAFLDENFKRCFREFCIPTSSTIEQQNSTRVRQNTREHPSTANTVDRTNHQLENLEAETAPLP
Sequence of human Neonicotinoid receptor (NNR), CHRNA2 (gene 1135) (Q15822 whole entry, looked up): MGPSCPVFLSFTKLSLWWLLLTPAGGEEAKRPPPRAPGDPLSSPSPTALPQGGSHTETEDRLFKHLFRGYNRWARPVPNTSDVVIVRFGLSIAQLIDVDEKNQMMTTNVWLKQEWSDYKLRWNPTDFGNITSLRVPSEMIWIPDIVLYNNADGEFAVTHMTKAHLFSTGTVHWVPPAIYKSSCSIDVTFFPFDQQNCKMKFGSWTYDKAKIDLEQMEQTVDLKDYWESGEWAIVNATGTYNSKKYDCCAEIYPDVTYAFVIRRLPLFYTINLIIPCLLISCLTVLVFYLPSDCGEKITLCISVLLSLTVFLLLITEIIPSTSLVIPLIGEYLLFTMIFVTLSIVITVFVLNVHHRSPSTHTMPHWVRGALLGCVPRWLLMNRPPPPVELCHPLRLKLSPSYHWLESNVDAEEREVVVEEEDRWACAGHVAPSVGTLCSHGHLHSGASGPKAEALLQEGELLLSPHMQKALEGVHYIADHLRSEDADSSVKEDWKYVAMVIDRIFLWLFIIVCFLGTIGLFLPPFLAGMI
Sequence of rat Histamine Receptor (H3), Hrh3 (gene 85268) (Q9QYN8 whole entry, looked up): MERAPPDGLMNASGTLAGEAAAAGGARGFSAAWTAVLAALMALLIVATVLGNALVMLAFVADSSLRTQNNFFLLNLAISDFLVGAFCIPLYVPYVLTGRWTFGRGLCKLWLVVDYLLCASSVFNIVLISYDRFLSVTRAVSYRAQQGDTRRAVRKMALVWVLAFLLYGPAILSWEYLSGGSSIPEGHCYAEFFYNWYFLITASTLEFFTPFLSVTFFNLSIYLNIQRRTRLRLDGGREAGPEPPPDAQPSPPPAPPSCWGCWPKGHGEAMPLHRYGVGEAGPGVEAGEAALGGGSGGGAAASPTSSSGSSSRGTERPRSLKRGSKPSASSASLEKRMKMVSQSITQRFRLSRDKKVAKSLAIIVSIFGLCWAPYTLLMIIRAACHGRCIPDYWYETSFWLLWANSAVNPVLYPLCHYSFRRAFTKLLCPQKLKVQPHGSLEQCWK
Sequence of rat Corticotropin Releasing Factor Receptor (CRF), Crhr1 (gene 58959) (P35353 whole entry, looked up): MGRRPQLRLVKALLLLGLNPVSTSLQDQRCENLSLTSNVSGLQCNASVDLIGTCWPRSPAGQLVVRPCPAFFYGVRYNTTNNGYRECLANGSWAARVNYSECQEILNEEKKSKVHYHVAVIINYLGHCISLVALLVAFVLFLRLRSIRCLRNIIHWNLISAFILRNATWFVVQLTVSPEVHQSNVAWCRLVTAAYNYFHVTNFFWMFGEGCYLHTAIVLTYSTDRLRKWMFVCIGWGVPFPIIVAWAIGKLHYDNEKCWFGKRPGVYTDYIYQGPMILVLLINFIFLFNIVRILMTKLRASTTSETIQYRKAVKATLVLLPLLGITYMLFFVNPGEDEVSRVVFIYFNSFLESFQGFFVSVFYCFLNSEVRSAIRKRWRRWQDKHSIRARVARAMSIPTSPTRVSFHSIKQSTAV

With `CCSC(=O)N(CC)C1CCCCC1`, in test [1], the AC50 was 40.1 µM (active).
Consider `Oc1ccc(C(c2ccc(O)cc2)(C(F)(F)F)C(F)(F)F)cc1`, for which the AC50 in test [2] was 25 µM (active).
For `CCCCCCCCCc1ccc(O)cc1`, the result in test [3] was inactive.
On to `C[C@]12CCC(=O)C=C1CC[C@@H]1[C@@H]2CC[C@]2(C)C(=O)CC[C@@H]12`, for which the compound was called inactive in [2].
Regarding `CCC(C)(c1ccc(O)cc1)c1ccc(O)cc1`, the AC50 in test [2] is 25 µM (active).
Take `O=C(NC(=O)c1c(F)cccc1F)Nc1cc(Cl)c(OC(F)(F)C(F)F)c(Cl)c1`: in [2], the outcome was inactive.
In the case of `Cc1cc(-c2ccc(N)c(C)c2)ccc1N`, the outcome in test [4] was inactive.
Take `CCCCCCCCCC[N+](C)(C)CCCCCCCCCC`: the AC50 in [5] was 17.6 µM (active). Besides, the compound was called inactive in test [6], in test [1], in test [3] and in [2].
Consider `CC(C)(c1ccccc1)c1ccc(O)cc1`, for which the compound was called inactive in test [2].
In the case of `CCC(=O)O[C@H]1CC[C@H]2[C@@H]3CCC4=CC(=O)CC[C@]4(C)[C@H]3CC[C@]12C`, the compound was classed as inactive in test [5] and in test [3].
On to `O=C(N[C@H]1CN2CCC1CC2)c1cc2ccoc2cn1`, for which the outcome in [4] and in test [7] was inactive. Moreover, the AC50 in test [8] was 1.75 µM (active); in test [6], 16.4 µM (active); in test [9] it was 17.7 µM (active).
As to `CCC(C)(CC)c1cc(NC(=O)c2c(OC)cccc2OC)on1`, the compound was classed as inactive in test [3].
`Cc1cc2c3c(c1)C(c1ccccc1)=N[C@@H](NC(=O)c1ccncc1)C(=O)N3CC2`: the result in test [1] and in test [2] was inactive. Further, the AC50 in test [3] is 0.073 µM (active).
As for `CC(c1ccc(O)cc1)(c1ccc(O)cc1)c1ccc(O)cc1`, the compound was called inactive in test [10].
